Laboratory results from PubChem BioAssay AID1850 (Southern Research Specialized Biocontainment Screening …, 2009).
About 1,000 (0.32%) of roughly 310,000 compounds were called active. These entries were drawn from the full list. Potency and affinity values are given separately. A number with no mark means an inactive call. How the calls were made is not given here.

assay: PhoP regulon inhibitors, Salmonella typhi PhoP promoter GFP reporter, confirmatory (AID 1850); details: fluorescence, 4 h, at 50 µM, active compounds read high;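 further: 0% = induced wells with vehicle and 100% = uninduced wells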

Row | Structure (SMILES) | inhibition
1 | CCOC(=O)c1ccccc1NC(=O)CSc1nc2ccccc2n1CC(=O)N1CCCC1 | -7.2%
2 | CN(C)c1ccc(/C=C/c2nc3ccccc3s2)cc1 | -9.15%
3 | Cc1nc2ccc(C(=O)Nc3ccc(N(C)C)cc3)cc2s1 | -5.67%
4 | CC(C)CNC(=O)C(=O)NCCCN1CCOCC1 | 3.18%
5 | CCOc1ccc(N2C(=O)CC(NCCc3c[nH]c4ccccc34)C2=O)cc1 (stereo not given) | 6.97%
6 | CCOc1ccc(NC(=O)CSc2nc3ccccc3nc2N2CC(C)OC(C)C2)cc1 (stereo not given) | -3.96%
7 | COc1ccc(CNC(=O)C2CCN(S(=O)(=O)c3ccc4c(c3)CC(C)N4C(C)=O)CC2)cc1 (stereo not given) | 1.71%
8 | CN(C)CCCN(C(=O)CCc1ccccc1)c1nc2ccc(Cl)cc2s1 | 0.73%
9 | CN(C)CCCN(C(=O)COc1ccc(Cl)cc1)c1nc2c(F)cccc2s1 | 8.92%
10 | CN(C)CCCN(C(=O)CCc1ccccc1)c1nc2ccc(F)cc2s1 | 1.04%
11 | Cc1ccc2nc(N(CCCN(C)C)C(=O)CCc3ccccc3)sc2c1 | -4.72%
12 | COc1cccc2sc(N(CCCN(C)C)C(=O)COc3ccc(Cl)cc3)nc12 | -1.1%
13 | CN(C)CCCN(C(=O)COc1ccccc1)c1nc2ccc(F)cc2s1 | -2.75%
14 | Cc1ccc2nc(N(CCCN(C)C)C(=O)COc3ccc(Cl)cc3)sc2c1 | 6.88%
15 | CN(C)CCCN(C(=O)COc1ccc(Cl)cc1)c1nc2ccc(F)cc2s1 | 14%
16 | CCOc1ccc(Oc2cc(N)cc([N+](=O)[O-])c2)cc1 | -14.2%
17 | O=C(c1ccc(F)cc1F)N1CCN(c2n[nH]c(=O)[nH]c2=O)CC1 | -2.71%
18 | COC(=O)c1nnn(CC(=O)NC(=O)Nc2c(C)cccc2C)c1C(=O)OC | -3.97%
19 | CCN(CC(=O)NCCc1ccc(Cl)cc1)Cc1nc2ccccc2c(=O)[nH]1 | -9.11%
20 | Cc1ccc(NC(=O)CN2C(=O)S/C(=C\c3ccc(OCC(=O)O)c(Br)c3)C2=O)cc1 | -6.05%
21 | CC1(C)OC(=O)C(=CNc2ncccn2)C(=O)O1 | -4.83%
22 | CCSc1nnc(NC(=O)CSc2ncccn2)s1 | -1.89%
23 | Cc1ccc(N2CC(NC(=O)C3CC3)CC2=O)cc1 (stereo not given) | 9.02%
24 | Cn1c(N)c(C(=O)COC(=O)CN2C(=O)c3ccccc3C2=O)c(=O)n(C)c1=O | -5.68%
25 | CCN1CCN(CCCNC(=O)CCCn2nc(C)c3sc4ccccc4c3c2=O)CC1 | 0.59%
